# Test system: Plasmodium falciparum
# Experiment: GSK_TCMDC: Inhibition of Plasmodium falciparum 3D7 in whole red blood cells, using parasite LDH activity as an index of growth. Test compounds present at 2uM
# Format: functional
row,SMILES,Inhibition [%]
1,CC(=O)Nc1cc(C(=O)Nc2cccc(-c3cccc(-c4nc5cccc(C)c5[nH]4)c3)c2)ccc1C,100
2,CCOC(=O)N/N=C/[C@H](CCc1ccccc1)NC(=O)[C@H](CC(C)C)NC(=O)c1cc2cccc(OC)c2o1,84
3,CC(=O)Nc1cccc(C(=O)Nc2cccc(-c3ccc(-c4nc5cc(F)ccc5[nH]4)cc3)c2)c1,95
4,CCN(CCO)CCCC(C)Nc1ccnc2cc(Cl)ccc12.O=S(=O)(O)O (stereo not given) [HYDROXYCHLOROQUINE SULFATE],99
5,CNC(=O)c1cc(Nc2nnc(-c3ccc(C)c(S(=O)(=O)NC4CCCCC4)c3)c3ccccc23)ccc1OC,87
6,COCCNCc1cccc(C#Cc2cc3ncnc(Nc4ccc(OCc5cccc(F)c5)c(Cl)c4)c3s2)n1,99
7,CC(C(=O)OCCOCn1cnc2c(=O)[nH]c(N)nc21)N(C)C(=O)OC(C)(C)C (stereo not given),87
8,O=C(O)C(F)(F)F.O=S(=O)(NCCN1CCCC1)c1ccc(-c2ccc(CNCc3ccc(F)cc3)cc2)cc1F,82
9,Cc1cc(CN2CCC(N3CC(c4ccccc4)(c4ccccc4)OC3=O)C2)ccc1O (stereo not given),96
10,CN(C)CCC(O)C=C(c1ccc(Cl)cc1)c1ccc(Cl)cc1 (stereo not given),93
11,CO/C(=C\C=C\c1cc2cc(Cl)c(Cl)cc2[nH]1)C(=O)NCCCN1CCN(c2ccncc2)CC1,98
12,Cl.c1ccc(COc2ccc(Nc3ncnc4cnc(-c5ccc(CN6CCCCC6)o5)cc34)cc2)cc1,90
13,CCOC(=O)c1cncc(/C=C/c2cc(C)cnc2N)c1,86
14,CC(C)CCNc1nc2ccccc2nc1Nc1cccc(C(F)(F)F)c1,98
15,CC(C)COc1ccc(Cl)cc1Cc1ccc(-c2nc3cc(CCN4CCCC4)ccc3[nH]2)o1.Cl,100
16,CC(=O)Nc1ccc(C(=O)NC2CCN(c3ccnc4cc(Cl)ccc34)CC2)cc1.O=C(O)C(F)(F)F,100
17,COc1ccc(Nc2cc(C)nc(NCc3ccc4c(c3)OCO4)n2)cc1,99
18,CC(C)(C)C1CC(=O)CC2C(=O)N(C3CCCCC3)C(=O)C21 (stereo not given),97
19,CCc1ccc(NC(=O)c2ccc(CN3CCCN(Cc4cccc(O)c4)CC3)cc2)cc1.O=C(O)C(F)(F)F,100
20,O=C(Nc1ccsc1)Nc1cccc(-c2cccc(-c3nc4ccccc4[nH]3)c2)c1,100

row,SMILES,Inhibition [%]
1,Nc1nc(N)c2c(Cc3ccc(Br)cc3)cccc2n1,99
2,CN1CCCC1CCNCc1cccc(-c2cnc(N(C)C3CCCCC3)nc2)c1 (stereo not given),99
3,CCCCN(Cc1cc(Cl)c(OCC)c(OC)c1)c1ccc(C(O)(C(F)(F)F)C(F)(F)F)cc1.O=C(O)C(F)(F)F,92
4,COc1ccc2nccc([C@@H](O)CN3CCC(NCc4cc5c(Cl)cccc5[nH]4)CC3)c2c1.O=C(O)C(=O)O,100
5,Cc1cccc2nc(-c3ccc(-c4cccc(NC(=O)Nc5ccc(F)c(F)c5F)c4)cc3)[nH]c12,100
6,Cc1ccc(CON2C(N)=NC(N)=NC2(C)C)c(Cl)c1.Cc1ccc(CON2C(N)=NC(N)=NC2(C)C)cc1Cl,91
7,COc1ccc(CC2(c3ccc(F)cc3)N=C(N)N(CCCc3cccnc3)C2=O)cc1.O=C(O)C(F)(F)F (stereo not given),98
8,Cc1cc(N[C@@H](Cc2ccccc2)C(=O)NC2CCCC2)nc(NCc2ccccc2C)n1.O=C(O)C(F)(F)F,91
9,CC(=O)Nc1cccc(-c2cnc(N)c3cc(-c4ccc5c(c4)OCO5)ccc23)c1,99
10,Cc1cc(N[C@@H](Cc2ccccc2)C(=O)NCCOc2ccccc2)nc(NCCc2ccccn2)n1.O=C(O)C(F)(F)F,92
11,N#Cc1ccc(N2CCN(C(=O)c3cccc(-c4noc(C(F)(F)F)n4)c3)CC2)nc1,84
12,C/C=C/COc1ccc2ccccc2c1CNCCCCCCCCNCc1c(OC/C=C/C)ccc2ccccc12.CS(=O)(=O)O.O,87
13,COc1ccc(Cn2c(Nc3cccc(C(F)(F)F)c3)nc3cc(C(=O)NCCCN(C)C)ccc32)cc1Cl,90
14,COc1ccc(O)c(C(=O)c2cc(C(=O)NC3CCCCC3)c(=O)n(C3CCCCC3)c2)c1,99
15,CON(C)C(=O)[C@@H](CCCCNC(=O)OCc1ccccc1)NC(=O)OC(C)(C)C,98
16,CC1CCCN(Cc2c(O)ccc3c(O)c(-c4nc5ccccc5s4)c(=N)oc23)C1 (stereo not given),100
17,O=C(NCCc1ccccc1)N(Cc1cccc(-c2ccc(CNC3CCCC3)cc2)c1)C1CCN(Cc2ccccc2)CC1.O=C(O)C(F)(F)F,98
18,CSc1ccc(CN2CCC(CNC(=O)c3cc(-c4ccccc4F)cs3)C2)cc1.O=C(O)C(F)(F)F (stereo not given),90
19,O=C(NCc1cccs1)[C@H](Cc1ccccc1)Nc1ccnc(NCCc2ccc(F)cc2)n1.O=C(O)C(F)(F)F,85
20,COc1ccc2ccc(F)c(CCN3CCC(NCc4cc5c(cn4)OCCO5)CC3)c2n1.Cl,96
